Inconclusive results are not listed. Active and inactive are the calls of the source. Unless noted, calls follow the shape of the full dose curve.

Here are results for seven compounds from PubChem BioAssay (Tox21).

Assay [1] is described as follows: Nuclear factor erythroid 2-related factor 2/antioxidant responsive element (Nrf2/ARE) small molecule agonists: qHTS cell viability counter screen in human keratinocytes (AID 1919968; active = well fitted curve in the direction sought with a large enough effect in the repeat runs; an effect the other way counts as inactive or inconclusive; also: nearly all actives have a fitted effect of over 55% in size). Put shortly:
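Seed 1,500 KeratinoSens cells per well, then incubate 5 h at 37 C/5% CO2. Add compounds in DMSO and incubate 23 h. Add CellTiter-Fluor, wait 1 h and read fluorescence.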
In general terms: Quantitative high-throughput screening tests each substance at several concentrations.

Assay [2] is described as follows: Nuclear factor erythroid 2-related factor 2/antioxidant responsive element (Nrf2/ARE) small molecule agonists: luciferase reporter gene qHTS assay in human keratinocytes (AID 1919969). Also: nearly all actives have a fitted effect of over 35% in size.
In assay [3] the target is Gonadotropin-releasing hormone receptor (Homo sapiens) (UniProt P30968). The assay can be described thus: Human gonadotropin-releasing hormone receptor (GnRHR) small molecule agonists, calcium flux assay in GnRHR-HEK293 cells (AID 1920063). Also: nearly all actives have a fitted effect of over 35% in size. Put shortly:
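Cells: HEK293 stably expressing human GnRHR. Steps: overnight (18 h) culture, 1 h calcium dye loading at 37 C, compound addition, kinetic fluorescence read at 480/540 nm. Each compound tested at 15 concentrations in triplicate.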
On the technique in general: Calcium assays in cells follow changes in intracellular calcium, usually with a dye or a luminescent sensor.

Assay [4] addresses KiSS-1 receptor (Homo sapiens) (UniProt Q969F8). Briefly: Human kisspeptin (KISS1R) small molecule agonists, calcium flux assay in KISS1R-HEK293 cells (AID 1920064; active = well fitted curve in the direction sought with a large enough effect in the repeat runs; an effect the other way counts as inactive or inconclusive). The method in brief: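 Cells plated and incubated 18 h; dye added, 1 h at 37 C; compounds in DMSO pinned in; signal read at 480/540 nm every second for 3 min. Each compound tested at 15 concentrations in triplicate.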

Assay [5] is described as follows: G protein-coupled receptor (GPCR) small molecule agonists, calcium flux assay: HEK293 wild type cell line counter screen (AID 1920065). The method in brief:
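Counter-screen of the Tox21 10K library for non-specific calcium release: dye-loaded cells received compounds in DMSO and were monitored by kinetic fluorescence (480/540 nm, 3 min). Fifteen concentrations, run in triplicate.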

Assay [6] is described as follows: p53 small molecule agonists, cell-based qHTS assay with human liver microsomes (AID 1963577).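 Also: p53 response element beta-lactamase reporter cells with liver microsomes plus NADPH.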 The method in brief:
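p53RE-bla cells; 5 h settle, 37 C/5% CO2; cpd + HLM 0.5 mg/mL + NADPH 0.5 mg/mL (final); 16 h 37 C; LiveBLAzer 2 h RT dark; fluorescence readout.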

Assay [7] in a line: p53 small molecule agonists, cell-based qHTS assay with rat liver microsomes (AID 1963578). Put shortly:
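Rat liver microsome activation: microsomes 0.5 mg/mL, NADPH 0.5 mg/mL final; p53RE-bla cells, 16 h 37 C; LiveBLAzer readout, 2 h RT dark.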

Assay [8] in a line: p53 small molecule agonists, cell-based qHTS assay with human liver microsomes: qHTS cell viability counter screen (AID 1963579). Also: nearly all actives have a fitted effect of over 45% in size. The method in brief:
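Luminescent CellTiter-Glo read-out, 30 min at room temperature, gauged cytotoxicity in p53RE-bla cells exposed 16 h at 37 C to DMSO-dissolved compounds with metabolic activation by human liver microsomes and NADPH, each 0.5 mg/mL final.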

Assay [9] can be described thus: p53 small molecule agonists, cell-based qHTS assay with rat liver microsomes: qHTS cell viability counter screen (AID 1963580). Also: nearly all actives have a fitted effect of over 45% in size. Put shortly: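 p53RE-bla HCT-116 cells were exposed 16 h at 37 C to compounds with rat liver microsomes (0.5 mg/mL) and NADPH (0.5 mg/mL). Viability was measured in the same wells as ATP content by CellTiter-Glo luminescence.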
Assay [10] in a line: p53 small molecule agonists, cell-based qHTS assay: qHTS cell viability counter screen (AID 1963581). Also: nearly all actives have a fitted effect of over 45% in size. The method in brief:
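Cells: HCT-116 with p53 response element-driven beta-lactamase. Treatment: 16 h, 37 C, compounds in DMSO. Read: CellTiter-Glo luminescence after 30 min RT.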

Assay [11] can be described thus: p53 small molecule agonists, cell-based qHTS assay (AID 1963582; active = well fitted activation curve with a large enough effect in the signal ratio in the repeat runs, not every such curve was filed as active; the % refers to the signal ratio). Put shortly: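 Quantitative HTS in p53RE-bla cells: after a 5 h settling period, compounds delivered in DMSO were left on cells for 16 h at 37 C, and reporter induction was measured as fluorescence following 2 h substrate loading.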
In assay [12] the target is 5-hydroxytryptamine receptor 2A (Homo sapiens) (UniProt P28223). Briefly: 5-hydroxytryptamine receptor 2A (HTR2A) small molecule antagonists, cell-based qHTS assay (AID 1963586). Also: nearly all actives have a fitted effect of over 45% in size. Also: potency is read from the fitted curve at half-maximal effect. Put shortly:
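Antagonist-mode intracellular calcium assay: DOI (4 nM) added after 5 min compound pre-incubation at room temperature to dye-loaded HTR2A-CHO cells. Fluorescence followed for 3 min, sampled every second.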

The target is the same in assay [13]. Briefly: 5-hydroxytryptamine receptor 2A (HTR2A) small molecule agonists, cell-based qHTS assay (AID 1963587). Also: nearly all actives have a fitted effect of over 30% in size. Put shortly:
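CHO cells stably expressing human HTR2A, plated 18 h, loaded with calcium dye 1 h at 37 C. Agonist mode: compounds added and intracellular calcium fluorescence recorded kinetically for 2 min at 1 sec intervals.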

The target of assay [14] is Muscarinic acetylcholine receptor M1 (Homo sapiens) (UniProt P11229). The assay can be described thus: Cholinergic receptor muscarinic 1 (CHRM1) small molecule antagonists, cell-based qHTS assay (AID 1963588). Also: nearly all actives have a fitted effect of over 40% in size. The method in brief:
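CHRM1-CHO calcium-flux assay, antagonist mode. Cells were seeded 18 h, dye-loaded 1 h at 37 C and given compound for 5 min at RT, then acetylcholine was added at 50nM. FDSS fluorescence was read 3 min; 15 concentrations, three runs.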

Assay [15] has the same target. The assay can be described thus: Cholinergic receptor muscarinic 1 (CHRM1) small molecule agonists, cell-based qHTS assay (AID 1963589). Also: nearly all actives have a fitted effect of over 35% in size. The method in brief: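 Agonist-mode qHTS in CHO cells stably carrying human muscarinic M1. Intracellular calcium is tracked by fluorescence every second after compound transfer; each compound runs at 15 concentrations in three independent runs.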

Assay [16] in a line: cAMP Responsive Elements (CRE) small molecule agonists, cell-based qHTS assay (AID 1963590). The method in brief:
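Agonist mode qHTS in CRE-bla HEK 293T cells: compounds dosed from DMSO for 3 h at 37 C/5% CO2, followed by LiveBLAzer B/G FRET substrate for 2 h at room temperature.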

A short description of assay [17]: cAMP Responsive Elements (CRE) small molecule antagonists, cell-based qHTS assay (AID 1963591; active = well fitted inhibition curve with a large enough effect in the signal ratio in the repeat runs, not every such curve was filed as active; the % refers to the signal ratio). The method in brief:
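Antagonist mode: test compounds are co-incubated with the adenylyl cyclase activator NKH477 (0.25 uM final) on CRE-bla HEK293T cells for 3 h at 37 °C, followed by LiveBLAzer substrate loading.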

Assay [18] addresses Beta-2 adrenergic receptor (Homo sapiens) (UniProt P07550). Briefly: Adrenergic beta2 receptor (ADRB2) small molecule antagonists, cell-based qHTS assay (AID 1963592). Also: series mostly up to about 92 µM; nearly all actives have a fitted effect of over 50% in size. Put shortly:
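Cells (CHO, stable ADRB2 overexpression) incubated 18-20hr at 37C; compounds added from DMSO; agonist mix (1nM isoproterenol, 100uM IBMX, 25uM Ro-20-1724) added; 0.5hr RT; d2-cAMP and anti-cAMP-cryptate added; 1hr RT; 665/615 nm read.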

Assay [19] deals with D(2) dopamine receptor (Homo sapiens) (UniProt P14416). The assay can be described thus: Dopamine D2 receptor (DRD2) small molecule antagonists, cell-based qHTS assay (AID 1963595; active = well fitted inhibition curve with a large enough effect in the signal ratio in the repeat runs, with a control signal flat; the % refers to the signal ratio). Put shortly:
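HEK293 cells stably expressing DRD2 were preincubated with 0.1 mM Ro20-1724, then with compound for 10 min at room temperature. Cells were stimulated with 200 nM NKH477 plus 12 nM quinpirole for 30 min, and cAMP was read by HTRF.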

For assay [20] the target is unchanged. Briefly: Dopamine D2 receptor (DRD2) small molecule agonists, cell-based qHTS assay (AID 1963594). Also: nearly all actives have a fitted effect of over 35% in size. The method in brief:
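HEK293 cells stably expressing human DRD2, pre-treated with PDE inhibitor Ro20-1724 (0.1 mM final) and compound 10 min at room temperature, then stimulated with NKH477 (200nM […]) for 30 min. cAMP read by HTRF (665/620 nm).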

Chain of Muscarinic acetylcholine receptor M1 (Homo sapiens) (P11229 whole entry, looked up): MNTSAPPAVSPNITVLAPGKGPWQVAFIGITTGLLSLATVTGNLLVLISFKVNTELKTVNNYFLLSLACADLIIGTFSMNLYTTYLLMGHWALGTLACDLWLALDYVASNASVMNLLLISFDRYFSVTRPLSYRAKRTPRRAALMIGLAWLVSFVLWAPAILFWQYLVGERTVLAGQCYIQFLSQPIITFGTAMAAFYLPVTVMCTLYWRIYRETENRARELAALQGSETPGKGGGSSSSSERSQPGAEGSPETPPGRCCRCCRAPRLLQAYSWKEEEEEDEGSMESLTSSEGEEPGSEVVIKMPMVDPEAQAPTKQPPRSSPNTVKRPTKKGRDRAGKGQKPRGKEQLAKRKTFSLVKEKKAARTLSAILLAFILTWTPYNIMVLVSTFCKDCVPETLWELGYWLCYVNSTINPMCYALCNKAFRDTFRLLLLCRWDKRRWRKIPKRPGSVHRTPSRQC
Chain of Beta-2 adrenergic receptor (Homo sapiens) (P07550 whole entry, looked up): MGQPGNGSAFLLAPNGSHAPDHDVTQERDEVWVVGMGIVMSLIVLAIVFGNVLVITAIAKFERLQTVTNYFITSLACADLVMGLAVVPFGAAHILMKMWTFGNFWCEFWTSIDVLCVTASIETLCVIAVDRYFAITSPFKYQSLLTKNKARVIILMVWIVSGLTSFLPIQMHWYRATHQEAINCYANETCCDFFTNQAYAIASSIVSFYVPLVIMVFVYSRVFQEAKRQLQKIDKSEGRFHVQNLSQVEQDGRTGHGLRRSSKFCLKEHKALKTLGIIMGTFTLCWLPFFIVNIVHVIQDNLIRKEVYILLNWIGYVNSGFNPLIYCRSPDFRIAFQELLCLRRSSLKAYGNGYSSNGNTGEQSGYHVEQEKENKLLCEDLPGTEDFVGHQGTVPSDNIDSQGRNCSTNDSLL
Chain of D(2) dopamine receptor (Homo sapiens) (P14416 whole entry, looked up): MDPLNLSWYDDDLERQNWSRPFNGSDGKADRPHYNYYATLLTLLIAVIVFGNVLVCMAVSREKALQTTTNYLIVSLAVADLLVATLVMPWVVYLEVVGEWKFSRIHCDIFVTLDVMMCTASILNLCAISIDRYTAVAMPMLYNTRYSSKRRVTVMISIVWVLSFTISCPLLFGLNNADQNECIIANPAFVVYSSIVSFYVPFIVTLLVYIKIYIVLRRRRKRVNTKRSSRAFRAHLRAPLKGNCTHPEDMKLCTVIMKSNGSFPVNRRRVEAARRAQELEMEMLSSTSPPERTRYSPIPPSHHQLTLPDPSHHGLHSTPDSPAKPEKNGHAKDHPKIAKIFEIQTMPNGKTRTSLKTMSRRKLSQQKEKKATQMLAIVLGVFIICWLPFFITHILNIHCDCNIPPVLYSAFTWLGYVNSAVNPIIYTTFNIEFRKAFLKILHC
Chain of 5-hydroxytryptamine receptor 2A (Homo sapiens) (P28223 whole entry, looked up): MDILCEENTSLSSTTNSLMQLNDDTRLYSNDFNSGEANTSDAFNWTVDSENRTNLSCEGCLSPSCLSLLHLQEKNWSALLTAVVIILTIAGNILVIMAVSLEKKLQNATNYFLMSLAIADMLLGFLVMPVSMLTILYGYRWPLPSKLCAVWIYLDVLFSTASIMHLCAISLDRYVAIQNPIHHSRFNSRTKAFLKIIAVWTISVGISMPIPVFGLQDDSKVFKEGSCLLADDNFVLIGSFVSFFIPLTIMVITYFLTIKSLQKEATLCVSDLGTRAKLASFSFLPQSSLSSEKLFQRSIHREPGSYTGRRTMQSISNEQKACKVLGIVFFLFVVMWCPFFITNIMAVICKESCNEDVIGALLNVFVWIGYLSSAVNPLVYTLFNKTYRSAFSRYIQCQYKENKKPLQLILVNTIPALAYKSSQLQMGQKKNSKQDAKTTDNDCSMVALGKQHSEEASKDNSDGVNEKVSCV
Chain of KiSS-1 receptor (Homo sapiens) (Q969F8 whole entry, looked up): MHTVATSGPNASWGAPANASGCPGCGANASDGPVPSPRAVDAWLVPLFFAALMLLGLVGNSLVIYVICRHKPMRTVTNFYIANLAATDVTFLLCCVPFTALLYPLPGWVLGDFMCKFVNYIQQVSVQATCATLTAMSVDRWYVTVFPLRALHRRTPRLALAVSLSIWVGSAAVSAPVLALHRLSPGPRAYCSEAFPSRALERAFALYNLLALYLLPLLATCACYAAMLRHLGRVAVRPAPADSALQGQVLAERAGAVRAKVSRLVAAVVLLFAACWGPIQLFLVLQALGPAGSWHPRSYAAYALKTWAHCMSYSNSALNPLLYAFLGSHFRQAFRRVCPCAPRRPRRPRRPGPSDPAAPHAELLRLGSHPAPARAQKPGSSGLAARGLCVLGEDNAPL
Chain of Gonadotropin-releasing hormone receptor (Homo sapiens) (P30968 whole entry, looked up): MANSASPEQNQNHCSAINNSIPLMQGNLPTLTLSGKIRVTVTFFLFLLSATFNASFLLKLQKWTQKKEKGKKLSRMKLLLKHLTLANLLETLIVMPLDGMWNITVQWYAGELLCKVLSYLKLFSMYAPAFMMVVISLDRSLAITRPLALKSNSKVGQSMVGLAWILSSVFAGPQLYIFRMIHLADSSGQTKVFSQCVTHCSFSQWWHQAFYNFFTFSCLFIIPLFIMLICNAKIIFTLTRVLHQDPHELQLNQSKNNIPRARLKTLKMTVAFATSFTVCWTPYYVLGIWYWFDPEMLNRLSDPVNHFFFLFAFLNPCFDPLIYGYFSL

As for `Cc1ccc(-c2nc3ccc(C)cn3c2CC(=O)N(C)C)cc1`, the Potency entry in assay [1], in assay [2], in assay [3], in assay [4], in assay [5] and in assay [6] was “inactive” each time. Further, the Potency entry in [7], in assay [8], in [9], in assay [10], in [11] and in [12] was “inactive” in each case. The Potency entry in assay [13], in assay [14], in assay [15], in assay [16], in assay [17] and in [18] was “inactive” each time. For the same compound, the Potency result in assay [19] was “inactive”.

Consider `Nc1ccc(Oc2ccc(N)cc2)cc1`, for which the Potency entry in assay [1], in [2], in [3], in assay [4], in assay [5] and in assay [6] was “inactive” each time. The Potency entry in assay [7], in assay [8], in [9], in assay [10], in assay [11] and in [12] was “inactive” in each case. The Potency entry in assay [13], in assay [14], in assay [15], in assay [16], in assay [17] and in assay [18] was “inactive” in each case. For the same compound, the Potency entry in [20] and in assay [19] was “inactive” throughout.

As for `CNC(=O)Oc1ccccc1C1OCCO1`, the Potency result in [1], in assay [2], in assay [3], in assay [4], in assay [5] and in assay [6] was “inactive” in each case. In addition, the Potency entry in assay [7], in assay [8], in assay [9], in assay [10], in assay [11] and in [12] was “inactive” in each case. Also, the Potency entry in [13], in assay [14], in assay [15], in assay [16], in assay [17] and in [18] was “inactive” each time. Further, the Potency entry in assay [20] and in assay [19] was “inactive” each time.

As to `O=S(=O)(Cl)Cl`, the Potency entry in assay [1], in [2], in assay [3], in assay [4], in [5] and in assay [6] was “inactive” each time. In addition, the Potency entry in [7], in [8], in [9], in [10], in assay [11] and in assay [12] was “inactive” throughout. Besides, the Potency entry in [13], in [14], in assay [15], in assay [16], in assay [17] and in assay [18] was “inactive” throughout. Moreover, the Potency result in assay [20] and in assay [19] was “inactive” throughout.

As to `COc1cc(N)c(Cl)cc1C(=O)NC1CN2CCC1CC2` (stereo not drawn), the Potency result in [1], in assay [2], in assay [3], in [4], in [5] and in [6] was “inactive” in each case. For the same compound, the Potency entry in assay [7], in [8], in assay [9], in assay [10], in [11] and in [13] was “inactive” each time. Moreover, the Potency entry in [14], in assay [15], in assay [16], in assay [17], in assay [18] and in assay [19] was “inactive” in each case. Moreover, the Potency in [12] is 5.79 µM (active).

Take `CCCCOCC1CO1` (stereo not drawn): the Potency result in assay [1], in [2], in [3], in [4], in [5] and in assay [6] was “inactive” in each case. Besides, the Potency entry in assay [7], in [8], in assay [9], in assay [10], in assay [11] and in assay [12] was “inactive” throughout. Besides, the Potency entry in [13], in [14], in assay [15], in [16], in assay [17] and in [18] was “inactive” each time. The Potency entry in assay [20] and in [19] was “inactive” in each case.

For the compound `O=C(O)C(F)(F)C(F)(F)C(F)(F)C(F)(F)C(F)(F)C(F)(F)C(F)(F)C(F)(F)C(F)(F)C(F)(F)F`, the Potency result in assay [1], in assay [2], in assay [3], in assay [4], in assay [5] and in assay [6] was “inactive” throughout. Further, the Potency result in [7], in assay [8], in assay [9], in assay [10], in assay [11] and in assay [12] was “inactive” throughout. The Potency result in assay [13], in assay [14], in assay [15], in [16], in assay [17] and in assay [18] was “inactive” throughout. Moreover, the Potency entry in [20] and in assay [19] was “inactive” in each case.
